In PubChem BioAssay:
Calls of active or inactive are those of the source.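 The calls were made as follows, unless noted: active = inhibition above 20% together with a positive visual image hit; inconclusive = visual image hit but inhibition not above 20%; inactive = no visual image hit.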

Assays:
[1] = inhibitors of TNFa-induced NFkB p65 translocation, primary screen, imaging, HUVEC, MLSMR starter and 10KST1 sets (AID 438); conditions: HUVEC TNFa-induced p65 nuclear translocation; cell count: measured here: nuclei count (cytotoxicity indicator), at 2.08 µM; inhibition: at 2 µM, stronger effect = higher value, 0% TNFa-plus-vehicle, 100% no-TNFa wells;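 also: compound added about 3h40 before a 20 min TNFalpha stimulation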;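 as to inhibition: signal is the nuclear over cytoplasmic p65 intensity ratio per well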
[2] = inhibitors of E-selectin induction by TNFa, primary screen, imaging, HUVEC, immunofluorescence, MLSMR starter and 10KST1 sets (AID 487;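 active = visually confirmed hit in the image check and inhibition above 20%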;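 as to inhibition: signal is fraction of cell area covered by stained E-selectin grains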;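 as to nuclei count: 100% = median nuclei count of all wells on the same plate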); conditions: HUVEC TNFalpha-induced E-selectin immunofluorescence imaging, at 2 µM; inhibition: stronger effect = higher value; nuclei count: measured here: cell number, toxicity
[3] = DUSP6 inhibitors restoring Erk phosphorylation by chemical complementation, primary imaging in DUSP6-transfected HeLa (AID 609;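 active = compounds giving at least 50% inhibition in the cell-based MKP-3 phosphatase rescue imaging test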;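 as to inhibition: phospho-Erk level distribution per well compared with pooled transfected vehicle control wells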); conditions: HeLa MKP-3 transfected, phospho-Erk imaging KS statistic, at 10 µM, cells stimulated with TPA for 15 min
[4] = biological target: Dual specificity protein phosphatase 6 (Homo sapiens) (UniProt Q16828); experiment: as above; conditions: HeLa MKP-3 transfected, phospho-Erk imaging KS statistic; at 10 µM; stronger effect = higher value; cells stimulated with TPA for 15 min
Sequence of Dual specificity protein phosphatase 6 (Homo sapiens) (Q16828 whole entry, looked up): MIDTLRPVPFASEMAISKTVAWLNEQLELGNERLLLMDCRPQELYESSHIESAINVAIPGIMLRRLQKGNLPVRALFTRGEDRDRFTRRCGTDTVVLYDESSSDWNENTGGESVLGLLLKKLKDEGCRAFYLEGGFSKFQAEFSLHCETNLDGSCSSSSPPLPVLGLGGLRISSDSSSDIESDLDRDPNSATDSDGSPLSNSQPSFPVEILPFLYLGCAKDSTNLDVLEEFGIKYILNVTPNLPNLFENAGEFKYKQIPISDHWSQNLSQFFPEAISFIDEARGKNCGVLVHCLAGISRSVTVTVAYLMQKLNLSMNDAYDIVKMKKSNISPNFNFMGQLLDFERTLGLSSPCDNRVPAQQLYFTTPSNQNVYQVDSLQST

[5] = biological target: Voltage-gated potassium channel subunit beta-2 (Rattus norvegicus) (UniProt P62483); experiment: KvBeta enzyme negative modulators, primary screen, biochemical, NADPH fluorescence (AID 622;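 active = fluorescence slope higher than the sample average by over 3 SD, cut at about -0.22 in these data, passing the limit was not always enough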;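 also: slope of raw intensity against log time taken from 70 to 1610 s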); conditions: recombinant KvBeta, 4-cyanobenzaldehyde reduction, at 10 µM, stronger effect = higher value
Sequence of Voltage-gated potassium channel subunit beta-2 (Rattus norvegicus) (P62483 whole entry, looked up): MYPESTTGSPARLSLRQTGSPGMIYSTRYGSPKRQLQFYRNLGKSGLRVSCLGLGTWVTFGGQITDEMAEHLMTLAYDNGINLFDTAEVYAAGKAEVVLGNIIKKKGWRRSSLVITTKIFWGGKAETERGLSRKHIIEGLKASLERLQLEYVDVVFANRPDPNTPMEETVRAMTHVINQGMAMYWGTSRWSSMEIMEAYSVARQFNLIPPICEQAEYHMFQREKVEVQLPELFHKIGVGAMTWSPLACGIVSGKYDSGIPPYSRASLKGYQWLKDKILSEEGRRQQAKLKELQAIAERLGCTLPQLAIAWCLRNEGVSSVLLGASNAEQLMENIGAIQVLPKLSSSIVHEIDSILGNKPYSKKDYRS

[6] = biological target: Voltage-gated potassium channel subunit beta-2 (Rattus norvegicus) (UniProt P62483); experiment: KvBeta positive modulators, primary screen, biochemical, NADPH fluorescence (AID 623;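 active = NADPH fluorescence slope more negative than the mean of all samples by about 3 SD, 99.7% confidence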;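 also: fluorescence intensity change per second fitted from 20 to 320 s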); conditions: Recombinant KvBeta, NADPH fluorescence decrease slope, 10 min; at 10 µM; stronger effect = lower value
[7] = biological target: Muscarinic acetylcholine receptor M4 (Homo sapiens) (UniProt P08173); experiment: compounds altering M4/GIRK thallium flux, either direction, primary screen, M4 allosteric agonist project, cell-based, HEK293 M4/GIRK, BTC-AM (AID 625;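 active = fluorescence slope after compound addition differing from the mean of all tested samples at 99.7% confidence, mostly higher but some lower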;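 also: thallium influx through GIRK channels coupled to M4 in HEK293 cells with BTC-AM dye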); conditions: at 10 µM, actives lie on both sides
Sequence of Muscarinic acetylcholine receptor M4 (Homo sapiens) (P08173 whole entry, looked up): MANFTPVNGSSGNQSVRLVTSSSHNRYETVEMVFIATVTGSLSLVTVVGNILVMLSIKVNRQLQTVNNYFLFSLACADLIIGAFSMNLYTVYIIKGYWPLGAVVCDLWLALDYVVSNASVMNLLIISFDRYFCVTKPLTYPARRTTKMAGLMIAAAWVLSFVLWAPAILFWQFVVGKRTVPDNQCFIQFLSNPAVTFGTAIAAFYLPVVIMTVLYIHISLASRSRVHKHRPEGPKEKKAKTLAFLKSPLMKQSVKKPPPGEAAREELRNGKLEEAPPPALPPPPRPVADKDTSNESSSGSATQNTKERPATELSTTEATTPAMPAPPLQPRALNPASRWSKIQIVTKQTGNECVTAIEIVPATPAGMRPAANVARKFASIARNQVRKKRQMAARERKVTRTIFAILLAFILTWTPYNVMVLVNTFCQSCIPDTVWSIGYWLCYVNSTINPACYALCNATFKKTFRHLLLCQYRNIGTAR

[8] = inhibitors of larval lipid processing in zebrafish, primary screen, whole organism, PED6 fluorescence, gall bladder and intestine (AID 686;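 active = a full or partial loss of lipid-probe fluorescence in the fish gall bladder, intestine or both, judged by eye; inactive = no fluorescence loss, or compound toxic to the fish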;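 also: larvae 5 to 7 days old with five fish per well; signal comes from phospholipase A2 cleavage of quenched PED6 carried via bile; overnight exposure to compound and PED6 before scoring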); conditions: Zebrafish larvae PED6 lipid processing, fluorescence scoring; screened at 20 µM (by protocol)
[9] = inhibitors of Chlamydomonas gravitaxis, primary screen, whole organism, Chlamydomonas reinhardtii, WT vs cilia-less mutant, absorbance, 96-well (AID 463189;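 active = inhibition at or above 50% relative to wild type and mutant plate controls; inactive = inhibition below 50%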;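 also: 0% = wild type cc124 cells in DMSO and 100% = ciliumless bld1 mutant cells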); conditions: OD600 absorbance, 2 days, at 10 µM, stronger effect = higher value
[10] = inhibitors of mutant huntingtin aggregation, primary screen, imaging, exon1htt(103Q)mCFP cells, high-content imaging (AID 483;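 active = visual image review flags a hit and inhibition of aggregation exceeds 20%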;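 also: compound exposure lasted 3 days before fixation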;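 as to nuclei count: percent of the per-plate median nuclei count of sample wells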); conditions: exon1htt(103Q)mCFP cell line, aggregate imaging, at 2 µM; inhibition of aggregation: stronger effect = higher value; nuclei count: measured here: cell count, toxicity
[11] = biological target: Alpha-2C adrenergic receptor (Homo sapiens) (UniProt P18825); experiment: modulators of alpha2C/GIRK thallium flux, primary screen, cell-based, HEK293 alpha2C/GIRK1/2 (AID 624;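 active = fluorescence slope after compound addition differing from the mean of all screened samples at 99.7% confidence, in either direction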;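 also: slope of fluorescence ratio to pre-addition baseline per second over 15 to 24 s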); conditions: thallium flux BTC fluorescence, at 10 µM, actives lie on both sides
Sequence of Alpha-2C adrenergic receptor (Homo sapiens) (P18825 whole entry, looked up): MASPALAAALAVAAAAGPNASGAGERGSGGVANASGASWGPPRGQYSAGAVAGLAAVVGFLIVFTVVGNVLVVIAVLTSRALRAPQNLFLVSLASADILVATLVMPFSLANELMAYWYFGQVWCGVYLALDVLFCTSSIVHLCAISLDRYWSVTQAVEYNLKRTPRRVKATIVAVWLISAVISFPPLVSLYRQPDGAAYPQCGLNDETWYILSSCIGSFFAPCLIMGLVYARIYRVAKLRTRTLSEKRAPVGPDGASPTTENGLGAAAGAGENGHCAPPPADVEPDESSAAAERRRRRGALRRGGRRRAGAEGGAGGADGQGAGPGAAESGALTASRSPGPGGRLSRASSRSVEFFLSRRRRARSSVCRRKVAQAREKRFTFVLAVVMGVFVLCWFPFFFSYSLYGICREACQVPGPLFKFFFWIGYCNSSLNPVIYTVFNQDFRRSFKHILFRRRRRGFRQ

[12] = inhibitors of Sendai virus-induced IRF3 signaling, primary screen, TLR/RLR signaling modifier project, cell-based, Sendai virus stimulus, luciferase, 10K MLSCN set (AID 602276;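 active = inhibition at or above 50% at 10 µM; inactive = inhibition below 50%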;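 also: firefly luciferase from ISG56 promoter only with Renilla not read in this screen; 0% = Sendai virus plus DMSO and 100% = medium plus DMSO without virus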); conditions: HEK293 RL24 IRF3 luciferase reporter, at 10 µM, stronger effect = higher value
[13] = inhibitors of poly I:C-induced TLR3 signaling, primary screen, cell-based, poly I:C stimulus, luciferase, 10K MLSCN set (AID 602277;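 active = inhibition of the reporter signal at or above 50%; inactive = inhibition below 50%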); conditions: HEK293-TLR3 RL24 IRF3 luciferase reporter, at 10 µM, stronger effect = higher value
[14] = measured here: cell density z-score
[15] = measured here: nuclear c-Myc green intensity z-score
[16] = measured here: nuclear pErk red intensity z-score, stronger effect = higher value

| SMILES | cell count [1] | inhibition [1] | inhibition [2] | nuclei count [2] [%] | z-score [3, 14] | z-score [3, 15] | z-score [3, 16] | inhibition [4] | fluorescence slope [5] | NADPH fluorescence slope [6] | fluorescence slope [7] | outcome [8] | inhibition [9] | inhibition of aggregation [10] | nuclei count [10] [%] | slope [11] | inhibition [12] | inhibition [13] |
| --- | --- | --- | --- | --- | --- | --- | --- | --- | --- | --- | --- | --- | --- | --- | --- | --- | --- | --- |
| N#Cc1ccc(-c2ccc(OCC(O)Cn3nnc4ccccc43)cc2)cc1 (stereo unspecified) | 528 | -15.6% (inactive) | -19.3% (inactive) | 116 | -2.55 | 0.882 | 0.638 | 5.42% (inactive) | -0.422 (inactive) | -6e-06 (inactive) | 0.00426 (inactive) | inactive | 52.4% (active) | – | – | – | – | – |
| CCN(CC)Cc1c(O)ccc2c(C)c(CC(=O)OC)c(=O)oc12 | 660 | -1.4% (inactive) | 1.9% (inactive) | 145 | 0.613 | -0.319 | -0.573 | 2.71% (inactive) | -0.0165 (inactive) | -6.9e-06 (inactive) | 0.00599 (inactive) | inactive | 5.82% (inactive) | – | – | – | – | – |
| Cn1c(Cn2cnc3ccccc32)nc2ccccc21 | 543 | 0.2% (inactive) | 22% (inactive) | 78.7 | 1.23 | -0.835 | -0.272 | -3.95% (inactive) | -0.431 (inactive) | 9.8e-06 (inactive) | 0.00479 (inactive) | inactive | 23% (inactive) | – | – | – | – | – |
| COC(=O)c1ccc(-c2ccco2)n1Cc1nc(-c2ccc(OC)c(OC)c2)oc1C | 470 | -0.5% (inactive) | -28% (inactive) | 93.4 | – | – | – | – | -0.308 (inactive) | -4.8e-05 (inactive) | – | – | – | 19% (inactive) | 113 | 0.00465 (inactive) | 12.2% (inactive) | -0.464% (inactive) |
| CCCCSc1cc(C)nc2ncnn12 | 416 | -4% (inactive) | 12.1% (inactive) | 119 | – | – | – | – | -0.492 (inactive) | 3.1e-05 (inactive) | – | – | – | -3.2% (inactive) | 117 | 0.00349 (inactive) | -10.9% (inactive) | 9.98% (inactive) |
| COC(=O)c1c(-n2cnnn2)sc(C)c1C | 504 | -4.7% (inactive) | – | 172 | -0.751 | 1.91 | 1.76 | -2.29% (inactive) | -0.421 (inactive) | -4.5e-05 (inactive) | 0.00518 (inactive) | inactive | -6.11% (inactive) | – | – | – | – | – |
| O=C(CCS(=O)(=O)c1cccc2nsnc12)N1CCN(Cc2ccc3c(c2)OCO3)CC1 | 582 | 4.1% (inactive) | -84.7% (inactive) | 97.8 | – | – | – | – | -0.533 (inactive) | -4.8e-05 (inactive) | – | – | – | -47.2% (inactive) | 53.4 | 0.00459 (inactive) | 2.36% (inactive) | 14.2% (inactive) |
| Clc1ccc(C2Nc3ccccc3-n3cccc32)cc1 (stereo unspecified) | 637 | -1.6% (inactive) | -44.3% (inactive) | 104 | – | – | – | – | -0.301 (inactive) | 2.7e-06 (inactive) | – | – | – | 8.6% (inactive) | 109 | 0.00628 (inactive) | 5.43% (inactive) | 18.8% (inactive) |
| COc1ccccc1-c1nc2n(n1)C(c1cccs1)C(C(=O)Nc1cccnc1)=C(C)N2 (stereo unspecified) | 446 | 16.2% (inactive) | 7.4% (inactive) | 98.9 | – | – | – | – | -0.587 (inactive) | -3.8e-05 (inactive) | – | – | – | -15.2% (inactive) | 57.9 | 0.00515 (inactive) | -11.5% (inactive) | -7.18% (inactive) |
| Cn1nnc2cc(C(=O)N3CCCCCC3)ccc21 | 933 | 2.7% (inactive) | -5.7% (inactive) | 107 | – | – | – | – | -0.478 (inactive) | -4.7e-05 (inactive) | – | – | – | -9% (inactive) | 105 | 0.00659 (inactive) | -1.25% (inactive) | 12.6% (inactive) |
| Cn1c(NC(=O)c2cccc(Cn3cc(Cl)cn3)c2)nc2ccccc21 | 778 | -2.9% (inactive) | -61.1% (inactive) | 113 | – | – | – | – | -0.548 (inactive) | -1.6e-05 (inactive) | – | – | – | -32.7% (inactive) | 104 | 0.00464 (inactive) | -25.1% (inactive) | -112% (inactive) |
| COc1ccc(-c2nc3n(n2)C(=O)CC(c2ccco2)S3)cc1 (stereo unspecified) | 666 | -10.3% (inactive) | – | 135 | -1.15 | -1.31 | -2.71 | -11.5% (inactive) | -0.466 (inactive) | -5.1e-05 (inactive) | 0.00655 (inactive) | inactive | -9.22% (inactive) | – | – | – | – | – |
| Cc1cc2n(n1)C(c1ccccc1)Nc1ccccc1-2 (stereo unspecified) | 410 | -1.3% (inactive) | -13.2% (inactive) | 119 | – | – | – | – | -0.512 (inactive) | -3.7e-05 (inactive) | – | – | – | -2.5% (inactive) | 101 | 0.00459 (inactive) | -11.9% (inactive) | -26.7% (inactive) |
